Results published in PubChem BioAssay.

Target: Voltage-gated potassium channel subunit beta-2 (Rattus norvegicus) (UniProt P62483)
Assay: enhancers of rat Kvbeta2 NADPH turnover – biochemical, NADPH fluorescence, primary screen (AID 623);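 further: fluorescence intensity change per second fitted from 20 to 320 s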
Conditions: Recombinant KvBeta, NADPH fluorescence decrease slope, 10 min; at 10 µM; hits give low values

Chain of Voltage-gated potassium channel subunit beta-2 (Rattus norvegicus) (P62483 whole entry, looked up): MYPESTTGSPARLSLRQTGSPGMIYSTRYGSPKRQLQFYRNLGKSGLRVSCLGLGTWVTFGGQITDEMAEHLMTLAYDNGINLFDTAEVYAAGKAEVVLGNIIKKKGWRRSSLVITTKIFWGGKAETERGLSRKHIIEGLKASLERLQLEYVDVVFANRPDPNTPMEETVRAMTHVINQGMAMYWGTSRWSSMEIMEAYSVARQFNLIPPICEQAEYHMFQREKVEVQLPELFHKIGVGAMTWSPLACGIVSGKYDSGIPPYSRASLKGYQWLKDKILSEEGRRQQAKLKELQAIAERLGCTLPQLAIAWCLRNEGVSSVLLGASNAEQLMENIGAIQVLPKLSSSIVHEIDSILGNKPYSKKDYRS

NADPH fluorescence slope, inactive:
Cc1[nH]c(C(=O)N2CCCCC2)c(C)c1C(=O)NC1CCCCC1 2.6e-05
COc1ccc(OC)c(CNC(=O)COc2cc(=O)n(C)c3ccccc23)c1 -7.1e-06
CCc1nnc(NC(=O)C2CC(=O)N(Cc3ccco3)C2)s1 (stereo not drawn) -6.1e-05
Oc1cccc(C=NCc2ccccc2)c1O -4e-05
COc1ccc(-c2noc(CCCC(=O)O)n2)cc1 1.2e-05
CC(C)c1nnc(NC(=O)c2cnccn2)s1 -4.7e-05
Cc1cc(=O)n2nc(N3CCCC(C(=O)N4CCN(C)CC4)C3)sc2n1 (stereo not drawn) -3.4e-05
O=S(=O)(Cc1ccccc1)N1CCCCCC1 -5.8e-05
Cc1[nH]nc2c1C1(C(=O)N(Cc3ccc(Cl)cc3)c3ccccc31)C(C#N)=C(N)O2 (stereo not drawn) -3.4e-05
C=CCn1c(COc2ccccc2)nnc1SCC(=O)C(C)(C)C -3.9e-05
Nn1c(SCC(=O)Nc2ccc(F)cc2)nnc1-c1cccnc1 -0.000146
Cc1ccc(S(=O)(=O)N2CCOCC2)cc1C(=O)Nc1nc(-c2cccnc2)cs1 2.5e-05
C=CCN(C(=O)CNS(=O)(=O)c1ccccc1)C(C(=O)NCCOC)c1ccncc1 (stereo not drawn) 3.8e-06
O=C(CCn1c(=S)[nH]c2cc3c(cc2c1=O)OCO3)N1CCN(C2CCCCC2)CC1 -9.8e-07
CC(C)OC(=O)CN1C(=O)C(C)(C)Oc2ccc(C(=O)NC3CC3)cc21 -7.2e-05
C/C(N)=C(/C#N)C(=O)COC(=O)c1cc(C)n(-c2ccc(F)cc2)c1C 1.6e-05
O=C(Nc1cccc(F)c1)C1C2C=CC3(CN(CCCN4CCOCC4)C(=O)C13)O2 (stereo not drawn) -3.3e-05
CCOc1ccc2nc(SCC(=O)N3CCCCCC3)c(C#N)cc2c1 -3.2e-05
CCOC(=O)N(C)c1ccc(C(O)(C(F)(F)F)C(F)(F)F)cc1 -6.4e-05
CCOC(=O)c1sc(NC(=O)CSc2nnc3c4ccccc4n(CC)c3n2)nc1C -1.9e-05
COc1cc(CN(C)CC(=O)c2[nH]c(C)c(C(C)=O)c2C)ccc1OC(F)F -2.3e-05
CCCCn1c(SCC(=O)N2CC(=O)Nc3ccccc32)nnc1-c1ccoc1C -3.6e-05
CCOC(=O)c1ccc(N=c2sc(C(=O)OC)cc(=O)n2Cc2ccco2)cc1 -4.8e-05
CCOC(=O)CN(C(=O)CSc1nnc(-c2ccncc2)n1CCCN(C)C)c1ccccc1 -1.7e-05
CCOC(=O)N1CCN(c2c(NCCN(C)Cc3ccccc3)c(=O)c2=O)CC1 -1.8e-05
Clc1cccc(N2CCN(Cc3nc(-c4ccccc4)no3)CC2)c1 -9e-05
COc1ccccc1CN1CC(C(=O)NCc2cccnc2)CC1=O (stereo not drawn) -2.4e-05
COc1cccc(C2C(C(N)=O)=C(C)Nc3nc(-c4ccccc4Cl)nn32)c1 (stereo not drawn) -9.2e-05
CCOc1cccc(C(=O)N(Cc2ccco2)C2CCS(=O)(=O)C2)c1 (stereo not drawn) -6.1e-05
CCOC(=O)N1CCC(NC(=O)c2cc(C(=O)NC3CCCC3)ccc2CO)CC1 -5.1e-05
COc1ccc(Br)cc1CNC(=O)C1CCCN(S(C)(=O)=O)C1 (stereo not drawn) -5.7e-05
Cc1nc2c(C(=O)O)cnn2c(C)c1Cc1ccccc1F 4.6e-06
O=c1[nH]c(N2CCCCC2)nc2c1CCCC2 -2.4e-05
CC(C)(C)NC(=O)C(c1ccco1)N(C(=O)Cn1nnc(-c2ccc(F)cc2)n1)c1ccccc1F (stereo not drawn) -6.1e-05
O=C(Nc1ccccc1N1CCOCC1)c1ccc2ccccc2n1 -4.7e-05
Nc1nc2n(n1)C(c1cccc(Br)c1)CC(c1ccccc1)N2 (stereo not drawn) 9.1e-06
CCN(C(=O)c1cc(Cl)ccc1OC)c1ccccc1 -4.1e-05
CC(C)[C@H](NC(=O)OC(C)(C)C)c1nnc(SCc2cccc(F)c2)o1 -4.1e-06
CC(=O)NS(=O)(=O)c1ccc(NC(=O)c2ccccc2F)cc1 -3.8e-05

Target: Alpha-2C adrenergic receptor (Homo sapiens) (UniProt P18825)
Assay: compounds altering alpha2C-coupled GIRK flux – cell-based, HEK293 alpha2C/GIRK1/2, thallium flux, primary screen (AID 624;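 active means fluorescence slope after compound addition differing from the mean of all screened samples at 99.7% confidence, in either direction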;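 further: slope of fluorescence ratio to pre-addition baseline per second over 15 to 24 s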)
Conditions: thallium flux BTC fluorescence, at 10 µM, actives lie on both sides

Chain of Alpha-2C adrenergic receptor (Homo sapiens) (P18825 whole entry, looked up): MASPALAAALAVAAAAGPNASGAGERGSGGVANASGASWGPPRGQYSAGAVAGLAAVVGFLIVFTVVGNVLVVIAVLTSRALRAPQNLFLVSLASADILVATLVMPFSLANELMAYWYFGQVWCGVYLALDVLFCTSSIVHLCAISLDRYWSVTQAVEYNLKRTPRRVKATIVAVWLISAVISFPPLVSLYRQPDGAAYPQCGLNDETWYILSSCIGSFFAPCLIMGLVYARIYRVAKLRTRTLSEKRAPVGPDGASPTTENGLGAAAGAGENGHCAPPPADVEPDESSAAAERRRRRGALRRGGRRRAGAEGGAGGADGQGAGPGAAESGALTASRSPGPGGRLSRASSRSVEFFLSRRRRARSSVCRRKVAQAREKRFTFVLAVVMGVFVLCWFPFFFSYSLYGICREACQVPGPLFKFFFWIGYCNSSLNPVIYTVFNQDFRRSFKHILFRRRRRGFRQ

slope, inactive:
Cc1[nH]c(C(=O)N2CCCCC2)c(C)c1C(=O)NC1CCCCC1 0.00631
COc1ccc(OC)c(CNC(=O)COc2cc(=O)n(C)c3ccccc23)c1 0.00576
CCc1nnc(NC(=O)C2CC(=O)N(Cc3ccco3)C2)s1 (stereo not drawn) 0.00457
Oc1cccc(C=NCc2ccccc2)c1O 0.00215
COc1ccc(-c2noc(CCCC(=O)O)n2)cc1 0.00595
CC(C)c1nnc(NC(=O)c2cnccn2)s1 0.00644
Cc1cc(=O)n2nc(N3CCCC(C(=O)N4CCN(C)CC4)C3)sc2n1 (stereo not drawn) 0.00576
O=S(=O)(Cc1ccccc1)N1CCCCCC1 0.00613
Cc1[nH]nc2c1C1(C(=O)N(Cc3ccc(Cl)cc3)c3ccccc31)C(C#N)=C(N)O2 (stereo not drawn) 0.00523
C=CCn1c(COc2ccccc2)nnc1SCC(=O)C(C)(C)C 0.00312
Nn1c(SCC(=O)Nc2ccc(F)cc2)nnc1-c1cccnc1 0.00484
Cc1ccc(S(=O)(=O)N2CCOCC2)cc1C(=O)Nc1nc(-c2cccnc2)cs1 0.00585
C=CCN(C(=O)CNS(=O)(=O)c1ccccc1)C(C(=O)NCCOC)c1ccncc1 (stereo not drawn) 0.00567
O=C(CCn1c(=S)[nH]c2cc3c(cc2c1=O)OCO3)N1CCN(C2CCCCC2)CC1 0.00668
CC(C)OC(=O)CN1C(=O)C(C)(C)Oc2ccc(C(=O)NC3CC3)cc21 0.00477
C/C(N)=C(/C#N)C(=O)COC(=O)c1cc(C)n(-c2ccc(F)cc2)c1C 0.00428
O=C(Nc1cccc(F)c1)C1C2C=CC3(CN(CCCN4CCOCC4)C(=O)C13)O2 (stereo not drawn) 0.00626
CCOc1ccc2nc(SCC(=O)N3CCCCCC3)c(C#N)cc2c1 0.00304
CCOC(=O)N(C)c1ccc(C(O)(C(F)(F)F)C(F)(F)F)cc1 0.0041
CCOC(=O)c1sc(NC(=O)CSc2nnc3c4ccccc4n(CC)c3n2)nc1C 0.00568
COc1cc(CN(C)CC(=O)c2[nH]c(C)c(C(C)=O)c2C)ccc1OC(F)F 0.00408
CCCCn1c(SCC(=O)N2CC(=O)Nc3ccccc32)nnc1-c1ccoc1C 0.00478
CCOC(=O)c1ccc(N=c2sc(C(=O)OC)cc(=O)n2Cc2ccco2)cc1 0.00678
CCOC(=O)CN(C(=O)CSc1nnc(-c2ccncc2)n1CCCN(C)C)c1ccccc1 0.00606
CCOC(=O)N1CCN(c2c(NCCN(C)Cc3ccccc3)c(=O)c2=O)CC1 0.00728
Clc1cccc(N2CCN(Cc3nc(-c4ccccc4)no3)CC2)c1 0.00744
COc1ccccc1CN1CC(C(=O)NCc2cccnc2)CC1=O (stereo not drawn) 0.00742
COc1cccc(C2C(C(N)=O)=C(C)Nc3nc(-c4ccccc4Cl)nn32)c1 (stereo not drawn) 0.00547
CCOc1cccc(C(=O)N(Cc2ccco2)C2CCS(=O)(=O)C2)c1 (stereo not drawn) 0.00467
CCOC(=O)N1CCC(NC(=O)c2cc(C(=O)NC3CCCC3)ccc2CO)CC1 0.00598
COc1ccc(Br)cc1CNC(=O)C1CCCN(S(C)(=O)=O)C1 (stereo not drawn) 0.00566
Cc1nc2c(C(=O)O)cnn2c(C)c1Cc1ccccc1F 0.00393
O=c1[nH]c(N2CCCCC2)nc2c1CCCC2 0.00576
CC(C)(C)NC(=O)C(c1ccco1)N(C(=O)Cn1nnc(-c2ccc(F)cc2)n1)c1ccccc1F (stereo not drawn) 0.00563
O=C(Nc1ccccc1N1CCOCC1)c1ccc2ccccc2n1 0.00386
Nc1nc2n(n1)C(c1cccc(Br)c1)CC(c1ccccc1)N2 (stereo not drawn) 0.00794
CCN(C(=O)c1cc(Cl)ccc1OC)c1ccccc1 0.00295
CC(C)[C@H](NC(=O)OC(C)(C)C)c1nnc(SCc2cccc(F)c2)o1 0.00385
CC(=O)NS(=O)(=O)c1ccc(NC(=O)c2ccccc2F)cc1 0.00586
